# In the supplement of paper PMC6555819:
# Tests used:
# Assay in all cases: PBM binding z-score (relative to random genomic background probes); higher = stronger binding; sequences stand for … in GC…GCGATTGACAGCGTAGAATGAAGG
# [1] = system: FXR:RXRa (NR concentration 270 nM, RXRa partner concentration 90 nM)
# How it was run: (§1)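 The probes on custom Agilent 4×180K protein-binding microarrays were double-stranded, with 34-nt variable regions bearing direct-repeat seeds, single-nucleotide variants, half-site ablations and random human genomic background sequences. Incubation lasted 1 h with ligand-free nuclear receptor dimers in PBS pH 7.4, 2% milk, 0.02% Triton X-100, 1 mM DTT, 0.2 mg/mL BSA and 0.4 mg/ml salmon testes DNA. Antibodies against each partner (one per run) detected bound dimers, and fluorescence scans were regression-normalized. Binding z-scores take the random background probes as reference.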
# [2] = system: LXRa:RXRa (NR concentration 270 nM, RXRa partner concentration 90 nM)
# How it was run: as §1
# [3] = system: LXRa homodimer (NR concentration 270 nM)
# How it was run: as §1
# [4] = system: LXRb:RXRa (NR concentration 270 nM, RXRa partner concentration 90 nM)
# How it was run: as §1
# [5] = system: LXRb homodimer (NR concentration 270 nM)
# How it was run: as §1
# [6] = system: PPARa:RXRa (NR concentration 270 nM, RXRa partner concentration 90 nM)
# How it was run: as §1
# [7] = system: PPARg:RXRa (NR concentration 180 nM, RXRa partner concentration 90 nM)
# How it was run: as §1
# [8] = system: PPARg:RXRa 270nM:90nM, anti-RXR (NR concentration 270 nM, RXRa partner concentration 90 nM)
# How it was run: as §1
# [9] = system: PPARg:RXRa 30nM:10nM, anti-RXR (NR concentration 30 nM, RXRa partner concentration 10 nM)
# How it was run: as §1
# [10] = system: PPARg:RXRa 90nM:30nM, anti-RXR (NR concentration 90 nM, RXRa partner concentration 30 nM)
# How it was run: as §1
# [11] = system: PPARg:RXRa DBDmut IVT, anti-RXR (DBD mutation: RXRa K156A/R161A, NR concentration 270 nM, RXRa partner concentration 90 nM)
# How it was run: as §1
# [12] = system: PPARg:RXRa IVT, anti-PPARg (NR concentration 270 nM, RXRa partner concentration 90 nM)
# How it was run: as §1
# [13] = system: PPARg DBDmut:RXRa IVT, anti-PPARg (DBD mutation: PPARg1 K132A/R137A, NR concentration 270 nM, RXRa partner concentration 90 nM)
# How it was run: as §1
# [14] = system: PPARg DBDmut IVT, anti-PPARg (DBD mutation: PPARg1 K132A/R137A, NR concentration 270 nM)
# How it was run: as §1
# [15] = system: PPARg homodimer (NR concentration 180 nM)
# How it was run: as §1
# [16] = system: PXR homodimer (NR concentration 270 nM)
# How it was run: as §1
# [17] = system: RARa:RXR (NR concentration 270 nM, RXRa partner concentration 90 nM)
# How it was run: as §1
# [18] = system: RARa homodimer (NR concentration 270 nM)
# How it was run: as §1
# [19] = system: RARb:RXRa (NR concentration 270 nM, RXRa partner concentration 90 nM)
# How it was run: as §1
# [20] = system: PXR:RXRa (NR concentration 270 nM, RXRa partner concentration 90 nM)
# How it was run: as §1
Sequence,PBM binding z-score [1],PBM binding z-score [2],PBM binding z-score [3],PBM binding z-score [4],PBM binding z-score [5],PBM binding z-score [6],PBM binding z-score [7],PBM binding z-score [8],PBM binding z-score [9],PBM binding z-score [10],PBM binding z-score [11],PBM binding z-score [12],PBM binding z-score [13],PBM binding z-score [14],PBM binding z-score [15],PBM binding z-score [16],PBM binding z-score [17],PBM binding z-score [18],PBM binding z-score [19],PBM binding z-score [20]
ATGTGTAGGTTACATCCGGGTCATTCAGGCTATG,2.23,4.19,1.76,2.87,0.855,3.45,2.44,2.64,0.934,2.02,2.96,4.13,1.02,1.88,3.03,2.51,4.01,1.12,2.37,
ATACGTAGGTTACATCCGGGTCATTCAGGCTATG,2.32,4.39,1.12,2.83,0.366,3.03,1.57,1.54,0.526,1.13,1.15,2.36,1.24,0.742,1.87,2.6,3.48,0.687,2.27,
ATATGTAGGATATCGGGTCATTCAGTTTGCGCAT,1.64,1.98,0.589,2.02,0.577,3.05,2.36,2.9,1.16,2.09,3.29,4.09,1.47,1.41,1.07,4.53,2.53,1.03,1.66,
ATATGTAGGTTACATGCGGGTCATTCAGGCTATG,2.21,4.55,0.959,2.66,0.785,4.22,5.9,5.3,2.6,4.65,7.67,7.33,2.78,2.03,1.57,1.11,3.24,0.618,2.01,
ATCGAAAGGTCGAAGGTGACTATACCCACCCGAA,4.54,3.72,0.344,3.07,0.925,4.92,5.16,5,2.71,4.38,0.283,2.43,0.926,0.616,2.37,0.106,4.31,0.973,3.79,
CCTAGTTGGTCAAGGTAACACACGCTATAGGTAC,0.638,0.459,0.594,0.713,0.295,0.749,1.08,1.32,0.57,0.891,1.65,1.92,0.633,0.573,1.25,0.51,0.946,1.13,1.26,
CTCCAAAGGTCGGTTGAGGTGAGTATACGGATAA,2.49,1.93,-0.152,1.71,-0.00126,2.95,1.01,1.64,0.12,0.875,0.32,1.01,0.267,-0.816,1.53,0.251,2.58,-0.204,3.18,
CGAACTAGGTCAAAAGACAGTGAAAGGCGACGTA,3.09,2.03,-0.16,1.47,-0.191,4.46,8.06,7.08,5.52,7.26,7.84,7.79,,0.23,0.576,-0.275,1.45,-0.196,3.17,0.624
ATCGAAAGGTCGTCGAGGTGAGTATACACCGTTT,4.79,4.28,0.169,3.19,0.543,4.87,3.07,3.97,1.22,2.66,0.528,2.3,0.899,0.213,1.6,1.15,3.81,0.174,3.89,
ATATGTAGGTTAGGGTCACTCAGAAAGTAGGGAA,4.33,3.26,0.67,3.89,1.47,5.51,7.42,6.49,3.96,6.11,6.7,6.76,,1.93,3.25,1.5,4.51,1.73,3.8,3.88
AGATGTAGGTTAGGGTCATTCAGAAAGTAGGGAA,5.03,3.88,1.53,4.56,2.05,5.24,7.27,6.27,3.83,5.81,5.84,6.36,,2.37,3.93,3.03,5.13,3.23,3.39,4.39
ATATGTAGGTTACATCCGGGTCATTCTGGCTATG,2.03,3.94,1.66,3.12,0.83,4.43,6.19,4.83,2.69,3.95,7.39,7.49,2.61,2.66,1.91,0.712,3.04,0.96,2.21,
CGAATTAGGTCAAAGGACAGTGAAAGGCGACGTA,4.51,3.08,0.314,2.23,0.106,6.11,9.47,8.69,8.66,9.34,8.15,7.88,,2.44,2.21,0.358,2.87,0.296,4.18,1.46
TAGCCAAGGTCAGATCGGGCCAGTATACGCTATA,5.26,3.12,-0.0844,2.55,0.145,3.85,1.88,2.35,0.514,1.53,0.246,1.81,0.476,-0.254,1.38,-0.349,2.61,-0.193,4.3,
CGAACTAGGTCAAAGCACAGTGAAAGGCGACGTA,3.1,2.6,-0.247,1.56,-0.247,5.18,8.01,6.88,5.18,7.17,7.81,8.43,,5.29,3.43,-0.325,1.71,0.149,3.8,1.01
